In PubChem BioAssay (NCI) one finds growth data, which are given here for nine compounds.

Common to all, as to assay: NCI-60 one-dose screen, 48 h (100 = growth as untreated, 0 = no growth, -100 = all killed)
Common to all, as to settings: 10 µM unless noted

Assay [1] has as its system NCI-H23 lung.
For assay [2], the system named is NCI-H226 lung.
Assay [3] concerns NCI-H322M lung.
The subject of assay [4] is NCI-H460 lung.
Assay [5] has as its system HOP-92 NSCLC.
Assay [6] has as its system NCI-H522 lung.
Assay [7] concerns A549/ATCC NSCLC.
For assay [8], the system named is 786-0 renal.
Assay [9] deals with COLO 205 colon.
Assay [10] has as its system DU-145 prostate.
In assay [11] the test system is K-562 leukemia.
Assay [12] has as its system MALME-3M melanoma.
Assay [13] concerns MDA-MB-231 breast.
In assay [14] the test system is SF-268 CNS.
Assay [15] concerns SF-295 CNS.
Assay [16] concerns SF-539 CNS.
Assay [17] relates to UACC-257 melanoma.
Assay [18] concerns M14 melanoma.
The test system of assay [19] is RXF 393 renal.

The panel holds about 83,000 compounds, 20% with a hit somewhere; the sample as a whole holds those more often.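 Results are percent growth after 48 hours of single-concentration exposure. 100 means growth as in untreated cells, lower positive values show inhibition; negative values down to -100 show cell death.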 Unmarked numbers belong to inactive results. Active and inactive are the calls of the source. The calls were made as follows: active = growth percent below 10; inactive = the rest.

On to `Cc1ccc(-c2c(Br)c(OC(=O)CO[C@@H]3C[C@H](C)CC[C@H]3C(C)C)c(-c3ccc(C)cc3C)c(Br)c2OC(=O)CO[C@H]2C[C@@H](C)CC[C@@H]2C(C)C)c(C)c1`, for which the growth in [1] was 98.6%; in assay [2], 56.2%; in assay [3], 103%; in [4], 105%; in [5], 93.6%; in assay [6], 79.4%. In addition, the growth was 88.9% in assay [7]; 96.8% in assay [8]; 95.3% in assay [9]; 106% in assay [10]; 110% in assay [11]; 106% in assay [12]. Further, the growth in assay [13] was 96.1%; in assay [14], 100%; in assay [15] it was 96.2%; in assay [16], 101%; in assay [17], 98.8%; in [18], 91.5%.
As for `Clc1nc(Cl)c2ncn(CC3(Cn4cnc5c(Cl)nc(Cl)nc54)COC3)c2n1`, the growth is -70.2% (active) in assay [1]; -81.3% (active) in [2]; -100% (active) in assay [3]; -65.5% (active) in [4]; -91.9% (active) in assay [5]; -89.1% (active) in [6]. Further, the growth in assay [7] was -77% (active); in assay [8], -98.7% (active); in [9], -76.6% (active); in assay [10] it was -100% (active); in [11] it was -70.4% (active); in assay [12], -69.8% (active). Moreover, the growth in [13] is -88.9% (active); in assay [14] it was -73.7% (active); in [15], -83.6% (active); in assay [16], -93.4% (active); in assay [17], -90.9% (active); in assay [18] it was -92.7% (active).
Take `O=C(N/N=C/c1cccnc1)c1ccccc1Nc1cccc(C(F)(F)F)c1`: the growth in assay [1] is 94.2%; in [2], 109%; in assay [3], 85.6%; in [4] it was 102%; in assay [5], 72%; in assay [6] it was 81.8%. Besides, the growth in assay [7] is 42.4%; in assay [8], 83.7%; in assay [9], 105%; in assay [10] it was 91.1%; in assay [11], 41.5%; in assay [12], 65%. Further, the growth in assay [13] is 118%; in assay [14] it was 76.6%; in assay [15], 64.7%; in assay [16], 96.7%; in assay [17], 75.3%; in [18], 73%.
With `C/C(=C(/c1ccccc1)c1ccc(OCC(O)CNCCN2CCOCC2)cc1)c1ccccc1` (stereo unspecified), the growth in assay [1] is 83.2%; in assay [2], 96.1%; in assay [3], 72.7%; in assay [4], 17.6%; in [5] it was 59.1%; in assay [6], 44.6%. For the same compound, the growth in assay [8] is 97.6%; in assay [9], -64.5% (active); in assay [10], 67.8%; in [11] it was 2.44% (active); in [12], -71.2% (active); in [13] it was 29.4%. Also, the growth in [14] is 78.5%; in assay [15], 71.2%; in [16], 72.8%; in [17], -27.5% (active); in [18], 92.6%.
As to `Cc1cc(C)c(C=O)c(C)c1`, the growth in assay [1] is 101%; in [2], 95.2%; in assay [3] it was 106%; in assay [4], 106%; in assay [5] it was 86.4%; in assay [6], 82.7%. The growth in assay [7] was 72.1%; in assay [8] it was 96.2%; in assay [9], 107%; in assay [10], 117%; in assay [11] it was 100%; in [12] it was 114%. The growth in assay [13] is 112%; in assay [14] it was 104%; in assay [15] it was 101%; in [16], 106%; in [17], 74.5%; in assay [18], 84.3%.
For the compound `COc1cc2oc(-c3cccc(C(=O)Nc4ccc(Cl)cc4)c3)cc(=O)c2c(OC)c1OC`, the growth was 44.3% in assay [1]; 36.5% in assay [2]; 37% in assay [3]; 20.1% in assay [4]; -2.18% (active) in assay [5]; 25.2% in [6]. Also, the growth is 23.6% in assay [7]; 12% in assay [8]; 18% in assay [9]; 42.4% in [10]; 16% in assay [11]; 14.2% in assay [12]. Besides, the growth in assay [13] was -3.1% (active); in [19], -29% (active); in assay [14] it was 48.3%; in assay [15], -41.6% (active); in assay [16], 35.2%; in assay [17], -7.18% (active). The growth in [18] is -18% (active).
`COc1ccc(C(=O)c2cc3c(N)c(C(=O)Nc4ccc(Cl)cc4)sc3nc2C)cc1`: the growth is 89.7% in assay [1]; 57.1% in [2]; 87.1% in assay [3]; 68.4% in assay [4]; 78.2% in assay [5]; 43.8% in [6]. The growth in [7] is 77.1%; in [8], 81.6%; in [9] it was 85.8%; in assay [10], 90.1%; in [11], 31.1%; in [12], 58.7%. Moreover, the growth was 81.2% in assay [13]; 56.4% in assay [14]; 89.3% in assay [15]; 71.9% in assay [16]; 77.3% in assay [17]; 61.5% in assay [18].
Consider `Cc1ccc2[nH]c(=S)n(-c3ccc(S(=O)(=O)Nc4ccc(Cl)nn4)cc3)c(=O)c2c1`, for which the growth was 101% in [1]; 98.9% in [2]; 110% in [3]; 104% in assay [4]; 104% in assay [5]; 92.5% in assay [6]. Besides, the growth was 60.7% in assay [8]; 110% in assay [9]; 109% in assay [10]; 102% in [11]; 101% in [12]; 101% in [13]. The growth was 101% in assay [14]; 104% in assay [15]; 95.6% in assay [16]; 99.7% in assay [17]; -69.5% (active) in assay [18].
Regarding `NC(=O)c1cccc(-c2cc(C(N)=O)ccc2Cl)c1`, the growth in [1] is 43.3%; in assay [2] it was 69.1%; in assay [3], 92.3%; in [4], 98.2%; in assay [5] it was 52%; in assay [6], 23.4%. In addition, the growth in assay [7] was 85%; in [8] it was 48.7%; in [9], 33.5%; in assay [10], 27.1%; in assay [11], 8.24% (active); in assay [12] it was 46.4%. The growth is 47.4% in assay [13]; 45.3% in assay [14]; 25% in assay [15]; -21% (active) in [16]; 47.8% in assay [17]; 16.1% in assay [18].
